Reference: PubChem BioAssay AID1159580 (chemical genetic matrix, 2015)
Several values for one entry are separate records, joined by “and”; a condition that tells them apart may be missing. Equal entries are not always repeated. In all, about 5,500 compounds went through this assay and about 2,000 (36%) were called active. Not shown: some 18% with an inconclusive outcome. No stated cut-off is given here; in the data, active means normalized growth mostly below about 0.91 (no sharp cut-off); inconclusive means no clear call, values can overlap the other calls; inactive means mostly above about 0.92. The list shows a part of the results.

Assay: chemical genetic growth profiling, strain panel (AID 1159580);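 further: tested at 20 µM; growth read once vehicle control cultures reached saturation at 30 °C; 1 = growth at the plate median or of vehicle wells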
Settings: S. cerevisiae deletion strains, growth OD

## N#Cc1c(Cl)c(Cl)c(Cl)c(C#N)c1Cl
Locus YAL013W, strain DEP1, stronger effect = lower value
  normalized growth: 1 (inactive)
Locus YAL021C, strain ccr4, stronger effect = lower value
  normalized growth: 0.0842 (active)
Locus YAL026C, strain drs2, stronger effect = lower value
  normalized growth: 0.0831 (active)
Locus YAL030W, strain snc1, stronger effect = lower value
  normalized growth: 0.0677 (active)
Locus YBL061C, strain skt5, stronger effect = lower value
  normalized growth: 0.0748 (active)
Locus YBR009C, strain hhf1, stronger effect = lower value
  normalized growth: 0.0742 (active)
Locus YBR021W, strain FUR4, stronger effect = lower value
  normalized growth: 0.953 (inactive)
Locus YBR023C, strain chs3, stronger effect = lower value
  normalized growth: 0.0756 (active)
Locus YBR171W, strain sec66, stronger effect = lower value
  normalized growth: 0.0931 (active)
Locus YBR229C, strain ROT2, stronger effect = lower value
  normalized growth: 0.991 (inactive)
Locus YBR231C, strain swc5, stronger effect = lower value
  normalized growth: 0.077 (active)
Locus YBR279W, strain paf1, stronger effect = lower value
  normalized growth: 0.0631 (active)
Locus YCL011C, strain gbp2, stronger effect = lower value
  normalized growth: 0.0716 (active)
Locus YCL016C, strain dcc1, stronger effect = lower value
  normalized growth: 0.0812 (active)
Locus YCL029C, strain bik1, stronger effect = lower value
  normalized growth: 0.976 (inactive)
Locus YCL061C, strain MRC1, stronger effect = lower value
  normalized growth: 0.078 (active)
Locus YCL069W, strain vba3, stronger effect = lower value
  normalized growth: 0.0768 (active)
Locus YCR088W, strain abp1, stronger effect = lower value
  normalized growth: 0.0707 (active)
Locus YDL005C, strain med2, stronger effect = lower value
  normalized growth: 0.0898 (active)
Locus YDL035C, strain GPR1, stronger effect = lower value
  normalized growth: 1 (inactive)
Locus YDL040C, strain nat1, stronger effect = lower value
  normalized growth: 0.0666 (active)
Locus YDL074C, strain BRE1, stronger effect = lower value
  normalized growth: 1.01 (inactive)
Locus YDL101C, strain DUN1, stronger effect = lower value
  normalized growth: 1 (inactive)
Locus YDL134C, strain PPH21, stronger effect = lower value
  normalized growth: 0.992 (inactive)
Locus YDL185W, strain tfp1, stronger effect = lower value
  normalized growth: 0.951 (inactive)
Locus YDL192W, strain arf1, stronger effect = lower value
  normalized growth: 0.984 (inactive)
Locus YDR001C, strain nth1, stronger effect = lower value
  normalized growth: 0.071 (active)
Locus YDR069C, strain doa4, stronger effect = lower value
  normalized growth: 0.0807 (active)
Locus YDR101C, strain arx1, stronger effect = lower value
  normalized growth: 0.986 (inactive)
Locus YDR137W, strain rgp1, stronger effect = lower value
  normalized growth: 0.106 (active)
Locus YDR150W, strain NUM1, stronger effect = lower value
  normalized growth: 1.01 (inactive)
Locus YDR159W, strain sac3, stronger effect = lower value
  normalized growth: 0.113 (active)
Locus YDR162C, strain NBP2, stronger effect = lower value
  normalized growth: 1.01 (inactive)
Locus YDR195W, strain ref2
  normalized growth: 0.161 (active)
Locus YDR297W, strain sur2, stronger effect = lower value
  normalized growth: 0.0715 (active)
Locus YDR318W, strain mcm21, stronger effect = lower value
  normalized growth: 0.975 (inactive)
Locus YDR334W, strain swr1, stronger effect = lower value
  normalized growth: 0.0727 (active)
Locus YDR335W, strain msn5, stronger effect = lower value
  normalized growth: 0.0699 (active)
Locus YDR388W, stronger effect = lower value
  normalized growth: 0.97 (inactive)
Locus YDR392W, strain spt3, stronger effect = lower value
  normalized growth: 0.0937 (active)
Locus YDR502C, strain sam2, stronger effect = lower value
  normalized growth: 0.996 (inactive)
Locus YEL003W, strain gim4, stronger effect = lower value
  normalized growth: 0.0699 (active)
Locus YEL037C, strain rad23, stronger effect = lower value
  normalized growth: 0.0662 (active)
Locus YEL061C, strain CIN8 (second series), stronger effect = lower value
  normalized growth: 0.0687 (active)
Locus YEL061C, strain CIN8, stronger effect = lower value
  normalized growth: 1 (inactive)
Locus YER015W, strain faa2, stronger effect = lower value
  normalized growth: 0.078 (active)
Locus YER016W, strain bim1, stronger effect = lower value
  normalized growth: 0.0769 (active)
Locus YER110C, stronger effect = lower value
  normalized growth: 0.976 (inactive)
Locus YER111C, strain swi4, stronger effect = lower value
  normalized growth: 0.0874 (active)
Locus YER155C, strain BEM2 (second series), stronger effect = lower value
  normalized growth: 0.108 (active)
Locus YER155C, strain BEM2, stronger effect = lower value
  normalized growth: 0.993 (inactive)
Locus YER167W, strain BCK2, stronger effect = lower value
  normalized growth: 0.993 (inactive)
Locus YFR010W, strain ubp6, stronger effect = lower value
  normalized growth: 0.0828 (active)
Locus YGL078C, strain dbp3, stronger effect = lower value
  normalized growth: 0.983 (inactive)
Locus YGL086W, strain mad1, stronger effect = lower value
  normalized growth: 0.976 (inactive)
Locus YGL167C, strain pmr1, stronger effect = lower value
  normalized growth: 0.0894 (active)
Locus YGL173C, strain kem1, stronger effect = lower value
  normalized growth: 0.084 (active)
Locus YGL227W, strain vid30, stronger effect = lower value
  normalized growth: 0.0779 (active)
Locus YGL240W, strain doc1, stronger effect = lower value
  normalized growth: 0.0947 (active)
Locus YGL248W, strain PDE1, stronger effect = lower value
  normalized growth: 0.994 (inactive)
Locus YGL253W, strain hxk2, stronger effect = lower value
  normalized growth: 0.0661 (active)
Locus YGR078C, strain PAC10, stronger effect = lower value
  normalized growth: 1.01 (inactive)
Locus YGR135W, strain pre9, stronger effect = lower value
  normalized growth: 0.998 (inactive)
Locus YGR229C, strain SMI1, stronger effect = lower value
  normalized growth: 1 (inactive)
Locus YGR252W, strain gcn5, stronger effect = lower value
  normalized growth: 0.932 (inactive)
Locus YHR013C, strain ard1, stronger effect = lower value
  normalized growth: 0.114 (active)
Locus YHR027C, strain rpn1, stronger effect = lower value
  normalized growth: 0.0746 (active)
Locus YHR030C, strain SLT2, stronger effect = lower value
  normalized growth: 0.992 (inactive) and 0.126 (active)
Locus YHR079C, strain IRE1 (second series), stronger effect = lower value
  normalized growth: 0.98 (inactive)
Locus YHR079C, strain IRE1, stronger effect = lower value
  normalized growth: 0.142 (active)
Locus YHR094C, strain hxt1, stronger effect = lower value
  normalized growth: 0.979 (inactive)
Locus YHR129C, strain ARP1, stronger effect = lower value
  normalized growth: 1 (inactive)
Locus YHR142W, strain chs7, stronger effect = lower value
  normalized growth: 0.0874 (active)
Locus YHR200W, strain rpn10, stronger effect = lower value
  normalized growth: 0.973 (inactive)
Locus YIL066C, strain RNR3, stronger effect = lower value
  normalized growth: 0.989 (inactive)
Locus YIL073C, strain SPO22, stronger effect = lower value
  normalized growth: 0.969 (inactive)
Locus YIL125W, strain kgd1, stronger effect = lower value
  normalized growth: 0.98 (inactive)
Locus YIR030C, strain dcg1, stronger effect = lower value
  normalized growth: 0.976 (inactive)
Locus YJL092W, strain hpr5, stronger effect = lower value
  normalized growth: 0.0707 (active)
Locus YJL095W, strain BCK1 (second series), stronger effect = lower value
  normalized growth: 0.0749 (active)
Locus YJL095W, strain BCK1, stronger effect = lower value
  normalized growth: 1 (inactive) and 0.151 (active)
Locus YJL115W, strain asf1, stronger effect = lower value
  normalized growth: 0.0849 (active)
Locus YJL129C, strain trk1, stronger effect = lower value
  normalized growth: 0.106 (active)
Locus YJL134W, strain LCB3, stronger effect = lower value
  normalized growth: 0.998 (inactive)
Locus YJL154C, strain vps35, stronger effect = lower value
  normalized growth: 0.07 (active)
Locus YJL164C, strain tpk1, stronger effect = lower value
  normalized growth: 0.0766 (active)
Locus YJL166W, strain qcr8, stronger effect = lower value
  normalized growth: 0.0732 (active)
Locus YJL168C, strain set2, stronger effect = lower value
  normalized growth: 0.985 (inactive)
Locus YJL187C, strain SWE1 (second series), stronger effect = lower value
  normalized growth: 0.994 (inactive)
Locus YJR043C, strain POL32, stronger effect = lower value
  normalized growth: 0.994 (inactive)
Locus YJR066W, strain TOR1, stronger effect = lower value
  normalized growth: -0.00264 (active)
